Compounds without any hit were thinned out: in the full panel of roughly 79,000, 15% have a hit. No stated cut-off is given here; in the data, active means growth inhibition above about 70%; inactive means the rest.
What was measured:
[1] = NCI Yeast Anticancer Drug Screen. Data for the rad50 strain (AID 155);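 further: 0% = growth of vehicle-only cultures of the same strain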; settings: S. cerevisiae rad50 strain growth inhibition; at 50.0 µM; stronger effect = higher value
How it was run: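 Relative growth inhibition (compound vs vehicle) was measured in yeast with a defined repair-gene alteration.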

[2] = NCI Yeast Anticancer Drug Screen. Data for the mec2-1 strain (AID 157); settings: S. cerevisiae mec2-1 strain, at 50.0 µM, stronger effect = higher value
How it was run: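 mec2-1 yeast strain, carrying an alteration in DNA damage repair or cell cycle control, was exposed to compounds; growth inhibition was measured relative to vehicle-treated controls.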

[3] = NCI Yeast Anticancer Drug Screen. Data for the sgs1 mgt1 strain (AID 161);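 further: 0% = growth of cultures given vehicle only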; settings: S. cerevisiae sgs1 mgt1 strain, at 50.0 µM, stronger effect = higher value
How it was run: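 Yeast cells carrying a defined DNA-repair defect were exposed to test compounds. Growth inhibition was measured relative to vehicle-treated controls.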

[4] = NCI Yeast Anticancer Drug Screen. Data for the cln2 rad14 strain (AID 165);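 further: 0% = growth equal to vehicle treated cultures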; settings: S. cerevisiae cln2 rad14 strain, at 50.0 µM, stronger effect = higher value
How it was run: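 Yeast carrying cln2 and rad14 alterations (cell cycle control and DNA damage repair) were exposed to compounds. Growth inhibition was measured against vehicle-treated controls.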

[5] = NCI Yeast Anticancer Drug Screen. Data for the bub3 strain (AID 167); settings: S. cerevisiae bub3 mutant strain, at 50.0 µM, stronger effect = higher value
How it was run: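 Screening used yeast with an engineered genetic alteration affecting cell cycle control. Compound-exposed cultures were compared with vehicle cultures, and reduced growth was taken as inhibition.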

[6] = NCI Yeast Anticancer Drug Screen. Data for the mlh1 rad18 strain (AID 175); settings: S. cerevisiae mlh1 rad18 strain growth inhibition; at 50.0 µM; stronger effect = higher value
How it was run: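 Growth inhibition of the yeast strain was measured after compound exposure and expressed relative to vehicle-treated controls. The strain carries defined defects in DNA damage repair.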

Measured: growth inhibition

C[N+](C)(C)CC(O)CC#N (centres undefined)
inactive: [1] -2.25% | [2] 1.75% | [3] -4% | [4] -8.35% | [5] 0.55% | [6] -1.8%

COc1cc2cccc(N=Cc3cccc(OC)c3OC(C)C)c2cc1OC
inactive: [1] -20.9% | [2] -13.2% | [3] 11.6% | [4] 16.1% | [5] -4.6% | [6] -8.6%

CN(C)c1ccc(/C=N\NC(=S)NCCCN2CCN(CCCNC(=S)N/N=C/c3ccc(N(C)C)cc3)CC2)cc1
inactive: [1] 36.1% | [2] 9.4% | [3] 5.45% | [4] 17.6% | [5] 1.5% | [6] 27.2%

[O-][n+]1c2ccccc2[n+]([O-])c2cc(O)ccc21
inactive: [1] 20.4% | [2] -4.05% | [3] 12.7% | [4] -1.3% | [5] 17.1% | [6] 50.8%

From PubChem BioAssay (NCI)
